# Measured values reported in PubChem BioAssay (EPA / NIEHS).
# Values joined by “and” are separate entries in the source; they are usually repeats but may differ in a detail not shown here. Equal values may be shown once. Inconclusive results are not listed. Some compounds were tested as several samples or in several runs, with calls that do not always agree. Active and inactive are the calls of the source. The calls were made as follows, unless noted: active = hit-call score of the fitted dose curve at least 0.9, where 1 is the maximum; inactive = score below 0.9.
# Assays:
# [1] = target: Oxysterols receptor LXR-alpha (Homo sapiens) (UniProt Q13133); test: ATG_LXRa_TRANS: Attagene TRANS-FACTORIAL HepG2 Assay for human Liver X Receptor alpha (LXRa) (AID 2282980; active = hit-call score of the fitted dose curve at least 0.9, where 1 is the maximum); settings: HepG2 Attagene TRANS reporter, LXRa transactivation
# Sequence of Oxysterols receptor LXR-alpha (Homo sapiens) (Q13133 whole entry, looked up, the tested form may be a part): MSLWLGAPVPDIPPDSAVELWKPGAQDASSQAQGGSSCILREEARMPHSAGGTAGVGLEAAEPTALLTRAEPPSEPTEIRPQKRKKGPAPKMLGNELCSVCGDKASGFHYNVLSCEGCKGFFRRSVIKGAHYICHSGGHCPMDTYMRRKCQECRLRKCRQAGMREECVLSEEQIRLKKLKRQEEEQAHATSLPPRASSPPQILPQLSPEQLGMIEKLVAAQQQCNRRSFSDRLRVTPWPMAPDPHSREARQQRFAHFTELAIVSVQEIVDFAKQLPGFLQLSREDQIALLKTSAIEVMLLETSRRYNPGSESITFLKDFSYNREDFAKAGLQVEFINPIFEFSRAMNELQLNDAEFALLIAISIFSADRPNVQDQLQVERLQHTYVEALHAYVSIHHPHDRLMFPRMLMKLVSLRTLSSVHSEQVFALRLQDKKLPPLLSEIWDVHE
# Procedure, shortened: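 HepG2 cells transiently transfected with GAL4-UAS reporter units for chimeric NR-Gal4 proteins, exposed to chemicals for 24 h. Reporter mRNA quantified by RT-PCR and capillary electrophoresis; gain of signal fitted relative to DMSO.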
# [2] = target: Oxysterols receptor LXR-beta (Homo sapiens) (UniProt P55055); test: ATG_LXRb_TRANS: Attagene TRANS-FACTORIAL HepG2 Assay for human Liver X Receptor beta (LXRb) (AID 2282981; active = hit-call score of the fitted dose curve at least 0.9, where 1 is the maximum); settings: HepG2 Attagene TRANS GAL4-LXRb reporter, mRNA
# Sequence of Oxysterols receptor LXR-beta (Homo sapiens) (P55055 whole entry, looked up, the tested form may be a part): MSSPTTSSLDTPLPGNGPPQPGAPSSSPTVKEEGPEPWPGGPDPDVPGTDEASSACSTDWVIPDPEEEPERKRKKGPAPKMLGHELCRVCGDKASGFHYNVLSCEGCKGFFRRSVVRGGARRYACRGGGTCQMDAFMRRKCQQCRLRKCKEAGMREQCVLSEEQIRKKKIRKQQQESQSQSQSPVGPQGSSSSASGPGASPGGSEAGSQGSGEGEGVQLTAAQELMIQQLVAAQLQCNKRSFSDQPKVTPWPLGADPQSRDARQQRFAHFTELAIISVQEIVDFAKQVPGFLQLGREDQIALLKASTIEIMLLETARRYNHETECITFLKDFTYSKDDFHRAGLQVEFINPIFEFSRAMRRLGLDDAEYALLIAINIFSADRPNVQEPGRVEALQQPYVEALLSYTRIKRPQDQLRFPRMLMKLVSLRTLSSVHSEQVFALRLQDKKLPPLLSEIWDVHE
# Procedure, shortened: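 Liver-derived HepG2 cells transfected with Gal4-responsive reporters were dosed for 24 h. Activation was scored as rise in reporter mRNA, by RT-PCR and capillary electrophoresis, above DMSO baseline.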
# [3] = target: Hepatocyte nuclear factor 4-alpha (Homo sapiens) (UniProt P41235); test: ATG_HNF4a_TRANS: Attagene TRANS-FACTORIAL HepG2 Assay for human Hepatocyte Nuclear Factor 4 alpha (HNF4a) (AID 2282982; active = hit-call score of the fitted dose curve at least 0.9, where 1 is the maximum); settings: HepG2 HNF4a transactivation reporter, mRNA readout
# Sequence of Hepatocyte nuclear factor 4-alpha (Homo sapiens) (P41235 whole entry, looked up, the tested form may be a part): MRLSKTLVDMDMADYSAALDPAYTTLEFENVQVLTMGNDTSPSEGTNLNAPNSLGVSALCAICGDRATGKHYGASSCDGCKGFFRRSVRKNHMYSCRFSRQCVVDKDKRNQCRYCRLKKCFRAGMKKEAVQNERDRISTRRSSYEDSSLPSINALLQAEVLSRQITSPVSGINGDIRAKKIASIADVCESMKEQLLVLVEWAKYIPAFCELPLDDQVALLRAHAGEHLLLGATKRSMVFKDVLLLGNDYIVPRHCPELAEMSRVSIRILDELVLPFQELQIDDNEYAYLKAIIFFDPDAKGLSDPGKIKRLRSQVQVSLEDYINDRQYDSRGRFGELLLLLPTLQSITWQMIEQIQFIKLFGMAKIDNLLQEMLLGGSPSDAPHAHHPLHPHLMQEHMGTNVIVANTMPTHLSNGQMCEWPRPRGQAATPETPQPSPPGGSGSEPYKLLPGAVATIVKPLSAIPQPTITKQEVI
# Procedure, shortened: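 Using HepG2 liver cells transfected with GAL4-UAS reporter units, chemical-induced mRNA increases were assessed after 24 hours. Fluorescent RT-PCR fragments were separated by capillary electrophoresis and compared with DMSO negative controls.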
# [4] = ATG_M_06_TRANS: Attagene TRANS-FACTORIAL HepG2 Assay for M06 Transcription Factor (Internal Marker) (AID 2282983; active = hit-call score of the fitted dose curve at least 0.9, where 1 is the maximum); settings: HepG2 Attagene TRANS M06 internal marker reporter
# Procedure, shortened: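 mRNA levels of a reporter transcript, quantified as FAM fluorescence on capillary electrophoresis, served as readout. HepG2 cells expressing exogenous GAL4-chimera reporter constructs were exposed for 24 h. Gain of signal over DMSO was evaluated.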
# [5] = ATG_M_32_TRANS: Attagene TRANS-FACTORIAL HepG2 Assay for M32 Transcription Factor (Internal Marker) (AID 2282984; active = hit-call score of the fitted dose curve at least 0.9, where 1 is the maximum;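 also: transcript level of a background control reporter unit measured by RT-PCR and capillary electrophoresis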); settings: HepG2 Attagene TRANS M32 internal marker reporter
# Procedure, shortened: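 Fluorescence-detected mRNA induction, HepG2 liver cells, 24 h after dosing. Multiple GAL4-UAS reporter units introduced by transient transfection; background-control endpoint analysed for gain of signal against DMSO.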
# [6] = target: Transcriptional activator Myb (Homo sapiens) (UniProt P10242); test: ATG_Myb_CIS: Attagene CIS-FACTORIAL HepG2 Assay for human Myeloblastosis (Myb) Proto-Oncogene Transcription Factor (AID 2282986); settings: HepG2 Attagene CIS-FACTORIAL Myb reporter transcription; actives raise or lower the signal
# Sequence of Transcriptional activator Myb (Homo sapiens) (P10242 whole entry, looked up): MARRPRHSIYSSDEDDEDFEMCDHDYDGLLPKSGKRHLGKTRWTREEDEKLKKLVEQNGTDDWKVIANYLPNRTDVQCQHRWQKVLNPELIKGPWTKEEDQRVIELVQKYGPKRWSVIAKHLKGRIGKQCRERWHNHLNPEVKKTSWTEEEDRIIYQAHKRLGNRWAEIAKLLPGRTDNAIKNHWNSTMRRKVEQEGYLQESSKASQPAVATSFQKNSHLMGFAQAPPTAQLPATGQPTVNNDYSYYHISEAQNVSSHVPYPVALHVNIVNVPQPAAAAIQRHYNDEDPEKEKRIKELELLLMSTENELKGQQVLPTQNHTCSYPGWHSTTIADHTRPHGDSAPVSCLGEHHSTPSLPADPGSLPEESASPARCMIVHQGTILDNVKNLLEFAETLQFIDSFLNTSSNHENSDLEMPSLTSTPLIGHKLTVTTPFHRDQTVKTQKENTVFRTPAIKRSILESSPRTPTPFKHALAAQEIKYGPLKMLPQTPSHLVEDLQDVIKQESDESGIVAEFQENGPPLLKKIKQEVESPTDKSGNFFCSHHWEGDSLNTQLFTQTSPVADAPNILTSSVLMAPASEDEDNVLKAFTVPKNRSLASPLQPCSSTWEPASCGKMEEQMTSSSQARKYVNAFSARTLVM
# Procedure, shortened: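 HepG2 cells were transiently transfected with cis-regulated multiple reporter transcription units reflecting endogenous Myb activity, then exposed to compound for 24 hours. Reporter mRNA was measured by RT-PCR with capillary electrophoresis; bidirectional fitting versus DMSO baseline.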
# [7] = target: Nuclear respiratory factor 1 (Homo sapiens) (UniProt Q16656); test: ATG_NRF1_CIS: Attagene CIS-FACTORIAL HepG2 Assay for human Nuclear Respiratory Factor 1 (NRF1) Orphan Gene (AID 2282987); settings: HepG2 NRF1 cis-element reporter, Attagene multiplex; actives raise or lower the signal
# Sequence of Nuclear respiratory factor 1 (Homo sapiens) (Q16656 whole entry, looked up): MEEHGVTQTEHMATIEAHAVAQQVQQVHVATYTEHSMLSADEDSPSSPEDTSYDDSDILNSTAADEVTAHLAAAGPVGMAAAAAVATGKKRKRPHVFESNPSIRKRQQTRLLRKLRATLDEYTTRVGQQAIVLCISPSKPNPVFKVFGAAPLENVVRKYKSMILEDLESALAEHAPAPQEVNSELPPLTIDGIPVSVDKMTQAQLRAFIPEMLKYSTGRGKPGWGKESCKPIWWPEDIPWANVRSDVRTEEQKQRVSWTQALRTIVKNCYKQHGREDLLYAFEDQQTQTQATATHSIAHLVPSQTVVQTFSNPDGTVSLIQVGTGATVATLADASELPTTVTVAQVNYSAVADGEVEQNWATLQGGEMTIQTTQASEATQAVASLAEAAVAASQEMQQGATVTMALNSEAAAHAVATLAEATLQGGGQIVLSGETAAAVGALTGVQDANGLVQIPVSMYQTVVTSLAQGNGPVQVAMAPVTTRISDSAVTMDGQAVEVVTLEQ
# Procedure, shortened: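 HepG2 cells transiently transfected with multiple reporter transcription units under cis-regulatory promoter control, so endogenous transcription-factor activity is read. After 24 h compound exposure, reporter mRNA quantified by RT-PCR, fluorescent labelling, HpaI digestion and capillary electrophoresis; bidirectional fitting versus DMSO.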
# [8] = ATG_NFI_CIS: Attagene CIS-FACTORIAL HepG2 Assay for human Nuclear Factor I (NFI) (AID 2282989); settings: HepG2 cis-regulatory reporter, NFI response element transcription; actives raise or lower the signal
# Procedure, shortened: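 Read-out: reporter mRNA via RT-PCR plus capillary electrophoresis with fluorescence detection. Transiently transfected HepG2 (endogenous TF activity on cis promoters), 24 h compound exposure; gain or loss of signal fitted against DMSO.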
# [9] = ATG_NF_kB_CIS: Attagene CIS-FACTORIAL HepG2 Assay for human Nuclear Factor Kappa B (NF-kB) (AID 2282991); settings: HepG2 Attagene cis-factorial NF-kB reporter mRNA; actives raise or lower the signal
# Procedure, shortened: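 HepG2 cells transiently transfected with multiplexed cis-element reporter units measuring endogenous transcription factor activity; reporter mRNA read 24 h after dosing by RT-PCR, fluorescent labelling, HpaI digestion and capillary electrophoresis. Bidirectional fit against DMSO baseline.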
# [10] = ATG_Oct_MLP_CIS: Attagene CIS-FACTORIAL HepG2 Assay for human Octamer-Binding Transcription Factor (Oct) (AID 2282993); settings: HepG2 Attagene cis-factorial Oct reporter, mRNA; actives raise or lower the signal
# Procedure, shortened: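 Read-out: reporter mRNA via RT-PCR plus capillary electrophoresis of 6-FAM-labelled fragments. Transiently transfected HepG2, 24 h exposure, endogenous TF activity on cis elements. Gain or loss of signal fitted relative to DMSO.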
# [11] = target: Cellular tumor antigen p53 (Homo sapiens) (UniProt P04637); test: ATG_p53_CIS: Attagene CIS-FACTORIAL HepG2 Assay for human p53 Transcription Factor (AID 2282994); settings: HepG2 p53 cis-element reporter, Attagene mRNA; actives raise or lower the signal
# Sequence of Cellular tumor antigen p53 (Homo sapiens) (P04637 whole entry, looked up): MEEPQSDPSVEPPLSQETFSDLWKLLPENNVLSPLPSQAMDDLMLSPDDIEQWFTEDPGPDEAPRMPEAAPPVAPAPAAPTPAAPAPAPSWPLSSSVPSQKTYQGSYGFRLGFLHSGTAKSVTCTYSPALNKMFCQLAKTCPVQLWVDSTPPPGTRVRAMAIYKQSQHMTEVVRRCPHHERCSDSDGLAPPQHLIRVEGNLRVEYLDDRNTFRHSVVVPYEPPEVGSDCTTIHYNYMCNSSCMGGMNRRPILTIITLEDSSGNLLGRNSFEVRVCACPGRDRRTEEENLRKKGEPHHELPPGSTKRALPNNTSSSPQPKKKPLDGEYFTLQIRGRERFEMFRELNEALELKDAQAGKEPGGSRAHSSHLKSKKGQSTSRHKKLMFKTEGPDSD
# Procedure, shortened: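 Endogenous p53 activity read in transiently transfected HepG2 from a cis-element-driven reporter transcript after 24 h exposure. RNA reverse-transcribed, PCR-amplified, fluorescently labelled and sized by capillary electrophoresis; gain or loss fitted against DMSO baseline.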
# [12] = BSK_3C_TissueFactor: BioMAP Diversity Plus: 3C Assay for Tissue Factor Biomarker Activity (AID 2282997); settings: BioMAP 3C HUVEC, tissue factor biomarker readout; actives raise or lower the signal
# Procedure, shortened: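 Tissue Factor measured by ELISA, 24 h after treatment of primary HUVEC in the BioMAP 3C setting.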
# [13] = BSK_3C_uPAR: BioMAP Diversity Plus: 3C Assay for Urokinase-type plasminogen activator receptor (uPAR) Biomarker Activity (AID 2282998); settings: BioMAP 3C HUVEC, uPAR biomarker ELISA; actives raise or lower the signal
# Procedure, shortened: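 HUVEC primary cells; 24 h post-dose; uPAR by ELISA; gain or loss of signal fitted bidirectionally vs DMSO baseline.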
# [14] = BSK_3C_VCAM1: BioMAP Diversity Plus: 3C Assay for Vascular cell adhesion molecule 1 (VCAM1) Biomarker Activity (AID 2282999); settings: BioMAP 3C HUVEC, VCAM1 ELISA, cytokine-stimulated; actives raise or lower the signal
# Procedure, shortened: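 Vascular primary endothelium (human umbilical vein) was exposed to chemicals and assayed 24 h later. VCAM-1 levels came from ELISA, with DMSO serving as baseline for bidirectional fitting.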
# [15] = BSK_4H_Eotaxin3: BioMAP Diversity Plus: 4H Assay for Eotaxin 3 Biomarker Activity (AID 2283000); settings: primary human endothelial cells (HUVEC); actives raise or lower the signal;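 as to outcome: CCL26 protein level quantified by ELISA in parallel with SRB cytotoxicity check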
# Procedure, shortened: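 Eotaxin-3 (CCL26) levels were measured by ELISA in HUVEC primary cultures 24 h post-dosing. Gain or loss of signal was fitted in both directions, with DMSO serving as baseline and negative control.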
# [16] = target: Bile acid receptor (Homo sapiens) (UniProt Q96RI1); test: ATG_FXR_TRANS: Attagene TRANS-FACTORIAL HepG2 Assay for Farnesoid X Receptor (FXR) (AID 2282979; active = hit-call score of the fitted dose curve at least 0.9, where 1 is the maximum;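 also: hits raise reporter mRNA above DMSO so AC50 marks FXR activation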); settings: HepG2 Attagene TRANS FXR-GAL4 reporter transcription
# Sequence of Bile acid receptor (Homo sapiens) (Q96RI1 whole entry, looked up, the tested form may be a part): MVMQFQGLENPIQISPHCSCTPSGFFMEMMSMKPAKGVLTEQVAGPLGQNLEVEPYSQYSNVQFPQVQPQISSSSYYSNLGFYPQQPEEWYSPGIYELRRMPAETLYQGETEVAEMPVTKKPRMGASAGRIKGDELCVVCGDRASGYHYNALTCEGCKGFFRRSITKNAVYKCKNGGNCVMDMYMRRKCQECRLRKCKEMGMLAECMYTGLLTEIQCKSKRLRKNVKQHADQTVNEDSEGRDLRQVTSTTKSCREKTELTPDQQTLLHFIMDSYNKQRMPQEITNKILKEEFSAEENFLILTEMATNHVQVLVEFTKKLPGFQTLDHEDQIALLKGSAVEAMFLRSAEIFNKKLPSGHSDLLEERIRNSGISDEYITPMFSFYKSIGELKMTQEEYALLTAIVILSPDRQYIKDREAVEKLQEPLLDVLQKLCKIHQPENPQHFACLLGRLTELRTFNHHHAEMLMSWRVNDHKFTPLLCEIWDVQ
# Procedure, shortened: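 HepG2 cells were transiently transfected with GAL4-UAS reporters driven by chimeric NR-Gal4 proteins and dosed for 24 h. Reporter mRNA was quantified by RT-PCR, fluorescent labelling, HpaI digestion and capillary electrophoresis, with gain of signal scored versus DMSO.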
# [17] = target: Myc proto-oncogene protein (Homo sapiens) (UniProt P01106); test: ATG_Myc_CIS: Attagene CIS-FACTORIAL HepG2 Assay for human Myelocytomatosis (Myc) Proto-Oncogene Transcription Factor (AID 2282990); settings: HepG2, Attagene cis-reporter transcription factor activity; actives raise or lower the signal
# Sequence of Myc proto-oncogene protein (Homo sapiens) (P01106 whole entry, looked up): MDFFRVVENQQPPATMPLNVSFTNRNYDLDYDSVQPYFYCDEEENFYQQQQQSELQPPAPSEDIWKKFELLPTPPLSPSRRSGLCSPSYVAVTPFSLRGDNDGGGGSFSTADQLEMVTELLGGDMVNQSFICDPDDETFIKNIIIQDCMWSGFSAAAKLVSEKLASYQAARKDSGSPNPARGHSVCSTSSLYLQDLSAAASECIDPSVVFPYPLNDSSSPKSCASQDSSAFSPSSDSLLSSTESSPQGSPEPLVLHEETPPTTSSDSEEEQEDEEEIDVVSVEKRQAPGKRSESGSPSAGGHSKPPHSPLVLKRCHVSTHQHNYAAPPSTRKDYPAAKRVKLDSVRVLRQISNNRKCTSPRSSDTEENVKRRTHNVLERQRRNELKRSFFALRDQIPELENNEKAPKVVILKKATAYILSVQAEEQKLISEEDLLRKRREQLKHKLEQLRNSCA
# Procedure, shortened: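 DMSO-normalised, bidirectionally fitted reporter mRNA signal. HepG2 cells transfected with cis reporter constructs, treated 24 h; transcripts detected by RT-PCR, 6-FAM primer extension and CE.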
# [18] = ATG_NRF2_ARE_CIS: Attagene CIS-FACTORIAL HepG2 Assay for human Nuclear Factor Erythroid 2 Related Factor 2 (NFR2) response to Antioxidant Response Elements (ARE) (AID 2282992); settings: HepG2 Attagene ARE/NRF2 reporter, transcription factor activity; actives raise or lower the signal
# Procedure, shortened: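 Endogenous transcription factor activity read out as reporter transcript levels (RT-PCR plus capillary electrophoresis, fluorescence) in transiently transfected HepG2 cells. Measured at 24 h after dosing; gain or loss of signal fitted versus DMSO.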
smiles,measurement,setting,value
CC(C)(c1ccc(O)cc1)c1ccc(O)cc1,outcome,[1],inactive
same,outcome,[2],inactive
same,outcome,[3],inactive
same,outcome,[4],inactive
same,outcome,[5],inactive
same,outcome,[6],inactive
same,AC50,[7],62.2 µM (active)
same,outcome,[7],inactive
same,AC50,[8],44.2 µM (active) and 37.8 µM (active)
same,outcome,[8],inactive
same,AC50,[9],56.9 µM (active)
same,outcome,[9],inactive
same,outcome,[10],inactive
same,AC50,[11],86.2 µM (active) and 100 µM (active) and 133 µM (active)
same,outcome,[11],inactive
same,outcome,[12],inactive
same,outcome,[13],inactive
same,outcome,[14],inactive
same,outcome,[15],inactive
COC(=O)c1c(Cl)nn(C)c1S(=O)(=O)NC(=O)Nc1nc(OC)cc(OC)n1,outcome,[16],inactive
same,outcome,[1],inactive
same,outcome,[2],inactive
same,outcome,[3],inactive
same,outcome,[4],inactive
same,outcome,[5],inactive
same,outcome,[6],inactive
same,outcome,[7],inactive
same,outcome,[8],inactive
same,outcome,[17],inactive
same,outcome,[9],inactive
same,outcome,[10],inactive
same,outcome,[11],inactive
same,outcome,[12],inactive
same,outcome,[13],inactive
same,outcome,[14],inactive
same,outcome,[15],inactive
C[C@]12C[C@H](O)[C@H]3[C@@H](CCC4=CC(=O)CC[C@@]43C)[C@@H]1CC[C@@H]2C(=O)CO,outcome,[16],inactive
same,outcome,[1],inactive
same,outcome,[2],inactive
same,outcome,[4],inactive
same,outcome,[5],inactive
same,outcome,[6],inactive
same,outcome,[7],inactive
same,outcome,[8],inactive
same,outcome,[9],inactive
same,outcome,[10],inactive
same,outcome,[11],inactive
same,outcome,[12],inactive
same,outcome,[13],inactive
same,outcome,[14],inactive
same,outcome,[15],inactive
CCCCOCCOCCOCc1cc2c(cc1CCC)OCO2,outcome,[16],inactive
same,outcome,[3],inactive
same,outcome,[4],inactive
same,outcome,[5],inactive
same,outcome,[6],inactive
same,outcome,[7],inactive
same,outcome,[8],inactive
same,outcome,[9],inactive
same,outcome,[10],inactive
same,outcome,[12],inactive
same,outcome,[13],inactive
same,outcome,[14],inactive
same,outcome,[15],inactive
COC(=O)CSc1cc(N=c2sc(=O)n3n2CCCC3)c(F)cc1Cl,outcome,[16],inactive
same,outcome,[1],inactive
same,outcome,[2],inactive
same,outcome,[4],inactive
same,outcome,[6],inactive
same,outcome,[7],inactive
same,outcome,[8],inactive
same,AC50,[18],27.2 µM (active)
same,outcome,[10],inactive
same,outcome,[11],inactive
same,outcome,[12],inactive
same,outcome,[13],inactive
same,outcome,[14],inactive
same,outcome,[15],inactive
CCOC(=O)c1ccc(O)cc1,outcome,[16],inactive
same,outcome,[3],inactive
same,outcome,[4],inactive
same,outcome,[5],inactive
same,outcome,[6],inactive
same,outcome,[7],inactive
same,outcome,[8],inactive
same,AC50,[10],100 µM (active)
same,outcome,[10],inactive
same,outcome,[11],inactive
same,outcome,[12],inactive
same,outcome,[13],inactive
same,outcome,[14],inactive
same,outcome,[15],inactive
N[C@@H](Cc1cc(I)c(Oc2ccc(O)c(I)c2)c(I)c1)C(=O)O,outcome,[1],inactive
same,outcome,[2],inactive
same,outcome,[3],inactive
same,outcome,[4],inactive
same,outcome,[5],inactive
same,outcome,[6],inactive
same,outcome,[7],inactive
same,outcome,[8],inactive
same,outcome,[10],inactive
same,AC50,[11],25.2 µM (active)
same,outcome,[11],inactive
same,outcome,[12],inactive
same,outcome,[13],inactive
same,outcome,[14],inactive
same,AC50,[15],16 µM (active)
